Our source for the Potency, outcome and max activation values is PubChem BioAssay (Tox21).

Test [1] is described as follows: qHTS assay to identify small molecule antagonists of the progesterone receptor (PR) signaling pathway - cell viability counter screen (AID 1346798). Note: nearly all actives have a fitted effect of over 50% in size. Note: potency is the fitted concentration of half-maximal effect. Put shortly: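 In the same plates used for the beta-lactamase readout, cell viability of compound- and R5020-treated PR-UAS-bla HEK293T cells (16 hr, 37C) was assessed by CellTiter-Glo luminescence.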
(In qHTS, concentration-response curves come from the screen itself.)

A short description of test [2]: qHTS assay to identify small molecule agonists of the progesterone receptor (PR) signaling pathway - cell viability counter screen (AID 1346799; calls by dose curve; note: nearly all actives have a fitted effect of over 45% in size; note: potency is the fitted concentration of half-maximal effect). In outline: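 Multiplexed viability read: CellTiter-Glo luminescence, 30 min RT, following LiveBLAzer FRET measurement on PR-UAS-bla HEK293T cells exposed to compounds 16 hr.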
A short description of test [3]: qHTS assay to identify small molecule antagonists of the TGF-beta/Smad signaling pathway - cell viability counter screen (AID 1346824). Note: nearly all actives have a fitted effect of over 50% in size. Put shortly:
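Cytotoxicity counter-screen run in the same wells as the beta-lactamase Smad reporter read: CellTiter-Glo luminescence after 30 min at room temperature. HEK 293T SBE-bla cells had 5 hr compound exposure at 37 C with TGF-beta1 (0.25 ng/mL stock).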

Test [4] in a line: qHTS assay to identify small molecule agonists of the TGF-beta/Smad signaling pathway - cell viability counter screen (AID 1346829). Note: top concentration of the series differs between compounds; nearly all actives have a fitted effect of over 45% in size. In outline:
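Tox21 qHTS format: SBE-bla HEK 293T cells treated with DMSO-dissolved compounds for 5 hr; CellTiter-Glo luminescence after 30 min at room temperature.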

Test [5] in a line: qHTS assay to identify small molecule agonists of the TGF-beta/Smad signaling pathway (AID 1346859; active = well fitted activation curve with a large enough effect in the signal ratio in the repeat runs, not every such curve was filed as active; the % refers to the signal ratio; note: series mostly up to about 77 µM). Put shortly: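 Screening used HEK 293T SBE-bla cells at 4,000/well. Test agents: 5 hr, 37 C. Detection: FRET substrate, 2 hr RT, then excitation 405 nm with emissions at 460 and 530 nm.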
Test [6] addresses Thyrotropin-releasing hormone receptor (Homo sapiens) (UniProt P34981). Briefly: qHTS assay to identify small molecule agonists of the thyrotropin-releasing hormone receptor (TRHR) signaling pathway (AID 1346891; calls by dose curve; note: series mostly up to about 58 µM). Put shortly: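 Readout was intracellular calcium fluorescence in TRHR-Hek293 cells. Cells were incubated 18 h, dye-loaded 2 h at 37 °C, and treated with compound in agonist mode.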

Test [7] is described as follows: Human pregnane X receptor (PXR) small molecule agonists, qHTS cell viability counter screen (AID 1346977). Note: nearly all actives have a fitted effect of over 50% in size. Note: potency is the fitted concentration of half-maximal effect. Put shortly:
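In each well, the PXR reporter HepG2 line was checked for viability: CellTiter-Fluor reagent added 23hr post-dosing, fluorescence read after 1hr incubation at 37C.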

A short description of test [8]: Caspase-3/7 induction in HepG2 cells by small molecules, qHTS assay (AID 1346978). Note: nearly all actives have a fitted effect of over 15% in size. Note: potency is the fitted concentration of half-maximal effect. Put shortly: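 Caspase-3/7 induction was measured by Caspase-Glo 3/7 luminescence (30 min, room temperature) after a 17 hr compound exposure of wild-type HepG2 cells seeded at 2,000 per well and pre-incubated 5 hr.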
A short description of test [9]: Caspase-3/7 induction in CHO-K1 cells by small molecules, qHTS cell viability counter screen (AID 1346979). Note: nearly all actives have a fitted effect of over 35% in size. Note: potency is the fitted concentration of half-maximal effect. Put shortly: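 Following a 5hr settling period, CHO-K1 cells at 1,500 per well received DMSO-dissolved compounds. Cell viability was quantified 16hr later by CellTiter-Fluor fluorescence, measured after 1hr with reagent at 37C.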
A short description of test [10]: Caspase-3/7 induction in CHO-K1 cells by small molecules, qHTS assay (AID 1346980). Note: nearly all actives have a fitted effect of over 15% in size. In outline:
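Luminescent Caspase-Glo 3/7 read (30min, room temperature) quantified apoptosis induction. Cells were wild-type CHO-K1, treated with compound for 17hr at 37 C and 5% CO2.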

The nature of test [11]: Caspase-3/7 induction in HepG2 cells by small molecules, qHTS cell viability counter screen (AID 1346981). Note: nearly all actives have a fitted effect of over 30% in size. Note: potency is the fitted concentration of half-maximal effect. Put shortly:
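In this quantitative HTS counter screen, compounds delivered in DMSO were left on unmodified HepG2 cells for 16 hr at 37 C. Viability was then determined fluorometrically with CellTiter-Fluor, in parallel with caspase-3/7 induction in the same wells.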

Test [12] has as its target Nuclear receptor subfamily 1 group I member 2 (Homo sapiens) (UniProt O75469). Briefly: Human pregnane X receptor (PXR) small molecule agonists, qHTS assay (AID 1346982). Note: nearly all actives have a fitted effect of over 35% in size. Note: potency is the fitted concentration of half-maximal effect. Put shortly: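 Reporter HepG2 cells expressing PXR-Luc are cultured in charcoal-stripped FBS (5%), treated with compounds for 24 hr at 37 C, and assayed by ONE-Glo luminescence after 30 min at room temperature.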

Test [13] concerns the target Cytochrome P450 2D6 (Homo sapiens) (UniProt P10635). In words: Cytochrome P450 Family 2 Subfamily D Member 6 (CYP2D6) small molecule antagonists: luciferase reporter qHTS assay (AID 1671196). Note: nearly all actives have a fitted effect of over 50% in size. Note: potency is the fitted concentration of half-maximal effect. In outline: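 Test chemicals meet CYP2D6 plus proluciferin substrate (10 min, RT); NADPH regenerating solution then drives turnover for 1 h. Detection reagent halts the reaction; luminescence measured after 20 min.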
In general terms: A reporter such as luciferase makes a cellular process visible.

Test [14] concerns the target Cytochrome P450 2C19 (Homo sapiens) (UniProt P33261). In words: Cytochrome P450 Family 2 Subfamily C Member 19 (CYP2C19) small molecule antagonists: luciferase reporter qHTS assay (AID 1671197). Note: nearly all actives have a fitted effect of over 65% in size. Note: potency is the fitted concentration of half-maximal effect. In outline:
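Relative luminescence units recorded 20 min after the detection reagent stopped a 1 h, 37C CYP2C19 reaction on proluciferin substrate, which was started by NADPH regeneration following 10 min room-temperature compound preincubation; ketoconazole positive control.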

Test [15] addresses Cytochrome P450 2C9 (Homo sapiens) (UniProt P11712). In words: Cytochrome P450 Family 2 Subfamily C Member 9 (CYP2C9) small molecule antagonists: luciferase reporter qHTS assay (AID 1671198). Note: nearly all actives have a fitted effect of over 50% in size. Note: potency is the fitted concentration of half-maximal effect. Put shortly: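 Enzyme-substrate mix preincubated with compound 10 min at room temperature; reaction started with NADPH regeneration solution, 1 h 37C. Luminescent luciferin product read after 20 min detection reagent.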

Test [16] concerns the target Cytochrome P450 1A2 (Homo sapiens) (UniProt P05177). Briefly: Cytochrome P450 Family 1 Subfamily A Member 2 (CYP1A2) small molecule antagonists: luciferase reporter qHTS assay (AID 1671199). Note: nearly all actives have a fitted effect of over 50% in size. Note: potency is the fitted concentration of half-maximal effect. Put shortly: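 Steps: enzyme-substrate mix dispensed; test compounds and furafylline control pinned in; 10 min room temperature; NADPH regeneration solution added, 1 h; reaction stopped with luciferin detection reagent; luminescence read after 20 min.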

Test [17] deals with Nuclear receptor subfamily 1 group I member 2 (Rattus norvegicus) (UniProt Q9R1A7). Briefly: Rat pregnane X receptor (rPXR) activation by small molecules, qHTS assay (AID 1346983). Note: nearly all actives have a fitted effect of over 20% in size. Note: potency is the fitted concentration of half-maximal effect. The conditions noted are these: rPXR luciferase reporter cells, One-Glo luminescence, 24 h; max activation: stronger effect = higher value. Put shortly: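 Luminescent readout (One-Glo luciferase, 30 min room temperature) followed 24 hr compound treatment at 37 C of rPXR cells plated 2,000 per well and preincubated 5hr; qHTS format with compounds delivered in DMSO.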

Test [18] deals with Nuclear receptor subfamily 1 group I member 2 (Homo sapiens) (UniProt O75469). Briefly: CYP3A4 induction through human pregnane X receptor (PXR) by small molecules, qHTS assay (AID 1346984). Note: nearly all actives have a fitted effect of over 40% in size. In outline: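 Induction measured in HepG2-based DPX-2 cells co-expressing human PXR and a CYP3A4 promoter-driven luciferase. After a 24-hour compound exposure, cells received CYP3A4 luciferin substrate at 3uM final for 3 hours, and light output was then recorded.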

For test [19] the target is unchanged. Briefly: Human pregnane X receptor (PXR) activation by small molecules, qHTS assay (AID 1346985). Note: nearly all actives have a fitted effect of over 40% in size. Put shortly:
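DPX-2 cells (HepG2 co-transfected with a PXR response element and a CYP3A4-promoter luciferase construct) were seeded at 2,000 per well, rested 5 hr at 37C, then exposed to DMSO-dissolved compounds for 24 hr. Activation was read as luciferase luminescence.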

Values joined by “and” are separate entries in the source; they are usually repeats but may differ in a detail not shown here. Equal entries are not always repeated. Inconclusive results are not listed. A structure can be active in one record and inactive in another. Active and inactive are the calls of the source. Unless noted, calls come from the whole dose curve; as a rule, active = well fitted curve in the direction sought with a large enough effect in the repeat runs; inconclusive = weak or mixed curves; inactive = no such curve, though single readings can be large; an effect the other way counts as inactive or inconclusive.
% is set by controls: 0 for no effect and ±100 for the full control effect.

Chain of Cytochrome P450 1A2 (Homo sapiens) (P05177 whole entry, looked up): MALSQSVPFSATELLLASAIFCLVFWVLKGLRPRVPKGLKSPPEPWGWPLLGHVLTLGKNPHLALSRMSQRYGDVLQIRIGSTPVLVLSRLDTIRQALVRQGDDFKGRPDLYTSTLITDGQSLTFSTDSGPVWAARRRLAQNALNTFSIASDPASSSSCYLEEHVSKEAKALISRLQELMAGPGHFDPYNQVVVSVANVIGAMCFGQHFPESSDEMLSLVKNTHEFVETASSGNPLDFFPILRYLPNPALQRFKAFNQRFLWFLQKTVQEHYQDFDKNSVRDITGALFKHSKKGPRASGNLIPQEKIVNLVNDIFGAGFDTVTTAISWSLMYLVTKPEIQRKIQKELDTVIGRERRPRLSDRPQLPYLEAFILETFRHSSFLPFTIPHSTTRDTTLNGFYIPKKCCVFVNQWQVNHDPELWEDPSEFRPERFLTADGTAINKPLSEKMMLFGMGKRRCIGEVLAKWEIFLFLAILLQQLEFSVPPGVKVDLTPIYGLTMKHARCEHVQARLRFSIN
Chain of Nuclear receptor subfamily 1 group I member 2 (Homo sapiens) (O75469 whole entry, looked up): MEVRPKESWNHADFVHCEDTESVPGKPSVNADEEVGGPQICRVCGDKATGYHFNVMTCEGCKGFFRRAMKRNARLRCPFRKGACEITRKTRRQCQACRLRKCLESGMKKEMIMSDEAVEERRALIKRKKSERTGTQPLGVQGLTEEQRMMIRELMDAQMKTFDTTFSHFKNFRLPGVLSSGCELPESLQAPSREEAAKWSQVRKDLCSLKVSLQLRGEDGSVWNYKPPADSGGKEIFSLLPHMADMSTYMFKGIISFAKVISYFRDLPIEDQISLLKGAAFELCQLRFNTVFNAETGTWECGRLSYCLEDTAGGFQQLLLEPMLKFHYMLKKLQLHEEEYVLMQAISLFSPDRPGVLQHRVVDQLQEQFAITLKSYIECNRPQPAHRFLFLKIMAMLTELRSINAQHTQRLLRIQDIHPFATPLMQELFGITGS
Chain of Thyrotropin-releasing hormone receptor (Homo sapiens) (P34981 whole entry, looked up): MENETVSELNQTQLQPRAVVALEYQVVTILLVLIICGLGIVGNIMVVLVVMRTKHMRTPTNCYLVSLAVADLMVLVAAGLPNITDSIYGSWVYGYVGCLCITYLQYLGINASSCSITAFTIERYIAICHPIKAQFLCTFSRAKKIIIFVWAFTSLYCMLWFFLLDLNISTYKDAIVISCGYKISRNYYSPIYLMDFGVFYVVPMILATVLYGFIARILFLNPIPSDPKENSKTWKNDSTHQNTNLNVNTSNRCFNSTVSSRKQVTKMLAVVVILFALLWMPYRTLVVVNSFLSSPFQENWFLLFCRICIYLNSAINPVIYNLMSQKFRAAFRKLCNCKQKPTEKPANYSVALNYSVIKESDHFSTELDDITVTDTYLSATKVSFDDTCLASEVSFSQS
Chain of Cytochrome P450 2D6 (Homo sapiens) (P10635 whole entry, looked up): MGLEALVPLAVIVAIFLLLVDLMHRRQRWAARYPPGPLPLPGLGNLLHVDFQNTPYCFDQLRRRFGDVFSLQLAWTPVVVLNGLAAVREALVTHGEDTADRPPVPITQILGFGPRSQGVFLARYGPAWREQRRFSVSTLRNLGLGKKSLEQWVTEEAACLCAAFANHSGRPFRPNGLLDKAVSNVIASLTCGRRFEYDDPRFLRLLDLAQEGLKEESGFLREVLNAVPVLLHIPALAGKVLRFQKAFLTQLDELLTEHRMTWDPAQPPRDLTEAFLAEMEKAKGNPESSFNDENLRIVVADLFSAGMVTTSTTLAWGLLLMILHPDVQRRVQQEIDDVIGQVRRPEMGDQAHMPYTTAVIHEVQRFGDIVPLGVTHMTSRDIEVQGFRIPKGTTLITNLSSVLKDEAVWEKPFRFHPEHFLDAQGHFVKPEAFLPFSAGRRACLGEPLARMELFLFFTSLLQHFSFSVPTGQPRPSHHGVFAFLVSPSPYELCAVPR
Chain of Cytochrome P450 2C9 (Homo sapiens) (P11712 whole entry, looked up): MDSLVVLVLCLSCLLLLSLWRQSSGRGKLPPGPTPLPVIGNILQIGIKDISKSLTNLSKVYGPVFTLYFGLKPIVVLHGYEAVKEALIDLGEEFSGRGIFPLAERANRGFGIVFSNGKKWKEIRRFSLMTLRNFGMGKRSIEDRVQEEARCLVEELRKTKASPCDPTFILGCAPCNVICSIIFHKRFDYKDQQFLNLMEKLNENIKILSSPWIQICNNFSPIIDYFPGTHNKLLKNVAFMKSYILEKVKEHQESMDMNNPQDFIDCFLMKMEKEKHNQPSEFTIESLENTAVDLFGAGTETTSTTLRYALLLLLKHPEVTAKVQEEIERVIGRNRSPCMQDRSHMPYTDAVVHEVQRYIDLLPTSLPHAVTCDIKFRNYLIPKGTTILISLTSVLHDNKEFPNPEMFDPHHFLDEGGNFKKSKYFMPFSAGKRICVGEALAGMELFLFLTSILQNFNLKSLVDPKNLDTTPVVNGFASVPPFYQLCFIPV
Chain of Cytochrome P450 2C19 (Homo sapiens) (P33261 whole entry, looked up): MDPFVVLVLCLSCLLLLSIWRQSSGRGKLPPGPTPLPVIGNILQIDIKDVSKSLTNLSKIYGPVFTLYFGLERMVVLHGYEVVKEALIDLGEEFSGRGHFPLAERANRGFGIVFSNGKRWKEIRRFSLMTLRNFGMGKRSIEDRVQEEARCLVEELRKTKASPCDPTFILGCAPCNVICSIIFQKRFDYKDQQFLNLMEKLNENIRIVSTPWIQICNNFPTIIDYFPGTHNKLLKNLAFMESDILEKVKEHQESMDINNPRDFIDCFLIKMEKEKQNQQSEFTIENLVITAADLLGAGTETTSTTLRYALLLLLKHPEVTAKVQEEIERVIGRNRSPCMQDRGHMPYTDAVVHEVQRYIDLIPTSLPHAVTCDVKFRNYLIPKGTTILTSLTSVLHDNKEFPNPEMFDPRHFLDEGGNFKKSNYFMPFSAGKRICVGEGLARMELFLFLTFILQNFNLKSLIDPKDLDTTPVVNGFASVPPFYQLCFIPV
Chain of Nuclear receptor subfamily 1 group I member 2 (Rattus norvegicus) (Q9R1A7 whole entry, looked up): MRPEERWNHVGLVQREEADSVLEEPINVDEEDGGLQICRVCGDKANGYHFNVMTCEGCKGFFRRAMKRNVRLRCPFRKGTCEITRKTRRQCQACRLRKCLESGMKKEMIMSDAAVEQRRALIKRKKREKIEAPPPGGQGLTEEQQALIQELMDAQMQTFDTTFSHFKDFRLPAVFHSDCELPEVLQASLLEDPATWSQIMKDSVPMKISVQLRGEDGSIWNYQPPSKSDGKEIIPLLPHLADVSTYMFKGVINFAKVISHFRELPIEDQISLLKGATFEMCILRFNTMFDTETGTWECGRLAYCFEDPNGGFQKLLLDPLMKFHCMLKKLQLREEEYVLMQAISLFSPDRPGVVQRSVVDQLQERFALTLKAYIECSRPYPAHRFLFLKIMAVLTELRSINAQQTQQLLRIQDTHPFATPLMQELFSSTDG

Consider `Nc1cc([N+](=O)[O-])ccc1O`, for which the Potency result in test [1], in test [2], in [3], in [4], in test [8] and in [12] was “inactive” throughout. The Potency entry in test [13] is “inactive”. Moreover, the call in [5], in test [6] and in [10] was inactive. Moreover, the Potency is 39.8 µM (active) and 54.2 µM (active) in test [7]; 54.5 µM (active) and 60.8 µM (active) in test [9]; 48.6 µM (active) and 68.2 µM (active) in [11]; 39.9 µM (active) and inactive in test [14]; 31.7 µM (active) and 39.7 µM (active) in [15]; 39.9 µM (active) in [16].

In the case of `CC1=CCC2CC1C2(C)C` (stereo not drawn), the Potency result in [1], in test [2], in [3], in test [4], in test [7] and in test [8] was “inactive” each time. The Potency entry in test [9], in [11], in test [12], in test [19], in [14] and in test [15] was “inactive” in each case. For the same molecule, the Potency entry in test [16] is “inactive”. Besides, the call in test [5], in [6], in [10] and in test [18] was inactive. Moreover, the max activation in test [17] was -0.804% (inactive). For the same molecule, the Potency entry in [13] is “inactive and 7.1 µM (active)”.

On to `Cc1cnc(C(=O)NCCc2ccc(S(=O)(=O)NC(=O)NC3CCCCC3)cc2)cn1`, for which the Potency result in test [1], in test [2], in test [3], in test [4], in test [7] and in [8] was “inactive” each time. The Potency result in test [9], in test [11] and in [12] was “inactive” each time. The molecule was called inactive in [5] and in test [10].

Regarding `Cc1ccc2oc(=O)ccc2c1`, the Potency entry in test [1], in [2], in test [3], in test [4], in [7] and in test [8] was “inactive” each time. Further, the Potency result in test [9], in [11], in test [13] and in test [15] was “inactive” throughout. In addition, the molecule was classed as inactive in test [5], in test [6] and in test [10]. The Potency in test [12] is 31.5 µM (active) and inactive; in [14], “inactive and 35.6 µM (active)”; in test [16], 32.6 µM (active) and 31.7 µM (active).

On to `O=C=NCCCCCCN=C=O`, for which the Potency result in test [1], in test [2], in [3], in test [4], in [7] and in test [8] was “inactive” throughout. Further, the Potency entry in test [11], in test [13] and in [16] was “inactive” in each case. Moreover, the outcome in test [5], in test [6] and in test [10] was inactive. The Potency in [9] is 53.3 µM (active) and inactive; in test [12], 47.5 µM (active) and inactive; in test [14], 69.4 µM (active) and inactive.

Take `CC(C)(C)[C@@H](O)[C@@H](Cc1ccc(Cl)cc1)n1cncn1`: the Potency entry in test [1], in test [2], in [3], in test [4], in test [7] and in [8] was “inactive” throughout. Besides, the Potency entry in test [9], in test [11] and in test [16] was “inactive” throughout. The molecule was called inactive in test [5], in test [6] and in [10]. Further, the Potency was 34.1 µM (active) in test [12]; 71 µM (active) in [13]; 250 nM (active) and 159 nM (active) in test [14]; 11.2 µM (active) and 22.4 µM (active) in [15].

`CC[C@H](C)C(=O)O[C@H]1C[C@@H](C)C=C2C=C[C@H](C)[C@H](CC[C@@H]3C[C@@H](O)CC(=O)O3)[C@H]21`: the Potency in [1] was 62 µM (active); in test [2], 7.66 µM (active); in test [8] it was 55.2 µM (active) and inactive; in test [9] it was 69.6 µM (active); in [11] it was 69.6 µM (active) and inactive; in test [12] it was 24.7 µM (active) and inactive. The Potency in [17] was 12.6 µM (active); in test [13] it was 36.1 µM (active) and inactive. Moreover, the Potency entry in test [3], in test [4], in test [7] and in [16] was “inactive” throughout. Also, the outcome in [5], in test [6] and in test [10] was inactive.
